This passage reports inhibition results from ChEMBL document CHEMBL1961873, “Compounds: GSK PKIS; Assays: Nanosyn kinase panel” (2012).

The target in experiment [1] is T1, Aurora kinase A (Homo sapiens) (UniProt O14965).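 Note: values are mean percent inhibition.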
T1 sequence (whole entry): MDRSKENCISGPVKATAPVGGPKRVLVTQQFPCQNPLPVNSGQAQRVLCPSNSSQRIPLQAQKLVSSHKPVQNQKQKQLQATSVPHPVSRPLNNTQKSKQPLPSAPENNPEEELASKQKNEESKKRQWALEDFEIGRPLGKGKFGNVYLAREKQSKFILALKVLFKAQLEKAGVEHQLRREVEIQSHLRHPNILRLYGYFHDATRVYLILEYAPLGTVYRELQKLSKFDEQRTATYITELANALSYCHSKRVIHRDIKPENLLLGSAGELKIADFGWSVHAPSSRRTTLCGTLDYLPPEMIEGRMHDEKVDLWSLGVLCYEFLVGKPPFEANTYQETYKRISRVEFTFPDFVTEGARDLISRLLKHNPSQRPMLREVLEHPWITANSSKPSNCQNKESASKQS
Particulars: at 1 µM.

Experiment [2] addresses Aurora kinase B (Homo sapiens) (UniProt Q96GD4). Particulars: at 0.1 µM.
For experiment [3] the target is unchanged. Particulars: at 1 µM.
The target of experiment [4] is T2, Aurora kinase C (Homo sapiens) (UniProt Q9UQB9).
T2 sequence (whole entry): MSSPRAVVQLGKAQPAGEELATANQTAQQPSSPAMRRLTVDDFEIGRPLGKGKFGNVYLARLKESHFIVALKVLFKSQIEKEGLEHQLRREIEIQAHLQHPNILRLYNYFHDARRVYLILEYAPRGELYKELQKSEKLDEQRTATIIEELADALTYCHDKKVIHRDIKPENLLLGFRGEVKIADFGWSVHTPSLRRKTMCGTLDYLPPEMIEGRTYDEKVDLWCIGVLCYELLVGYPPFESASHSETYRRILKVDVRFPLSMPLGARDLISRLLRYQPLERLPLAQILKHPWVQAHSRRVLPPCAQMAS
Particulars: at 0.1 µM.

Experiment [5] has as its target T2, Aurora kinase C (Homo sapiens). Particulars: at 1 µM.
Experiment [6] has as its target Serine/threonine-protein kinase 10 (Homo sapiens) (UniProt O94804). Particulars: at 0.1 µM.
For experiment [7] the target is unchanged. Particulars: at 1 µM.
Experiment [8] addresses T3, Mitogen-activated protein kinase kinase kinase kinase 2 (Homo sapiens) (UniProt Q12851).
T3 sequence (whole entry): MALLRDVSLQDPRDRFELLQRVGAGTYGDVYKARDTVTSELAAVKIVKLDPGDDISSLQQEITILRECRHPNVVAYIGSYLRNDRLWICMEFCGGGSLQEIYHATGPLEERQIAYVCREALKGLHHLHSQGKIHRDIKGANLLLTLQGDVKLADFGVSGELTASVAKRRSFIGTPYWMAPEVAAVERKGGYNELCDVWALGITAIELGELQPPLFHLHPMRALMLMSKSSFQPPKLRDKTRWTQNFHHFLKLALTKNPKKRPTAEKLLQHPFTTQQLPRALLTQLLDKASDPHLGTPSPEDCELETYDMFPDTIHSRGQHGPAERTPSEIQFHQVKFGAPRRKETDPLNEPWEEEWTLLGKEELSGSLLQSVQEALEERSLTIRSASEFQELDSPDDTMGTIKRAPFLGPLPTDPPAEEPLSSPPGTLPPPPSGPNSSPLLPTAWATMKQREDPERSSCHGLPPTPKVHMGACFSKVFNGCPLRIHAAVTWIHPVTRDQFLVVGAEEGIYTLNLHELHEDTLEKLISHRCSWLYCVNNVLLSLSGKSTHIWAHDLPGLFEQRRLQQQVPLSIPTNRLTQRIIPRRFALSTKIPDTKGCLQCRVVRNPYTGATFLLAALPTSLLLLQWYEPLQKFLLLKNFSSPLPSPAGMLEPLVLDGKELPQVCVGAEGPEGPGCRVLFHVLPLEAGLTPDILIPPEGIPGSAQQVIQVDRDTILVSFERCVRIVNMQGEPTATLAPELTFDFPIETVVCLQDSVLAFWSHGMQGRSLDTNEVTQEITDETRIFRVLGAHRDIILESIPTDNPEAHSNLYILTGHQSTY
Particulars: at 0.1 µM.

For experiment [9], the target named is T3, Mitogen-activated protein kinase kinase kinase kinase 2 (Homo sapiens). Particulars: at 1 µM.
In experiment [10] the target is Mitogen-activated protein kinase kinase kinase kinase 4 (Homo sapiens) (UniProt O95819). Particulars: at 0.1 µM.
Mitogen-activated protein kinase kinase kinase kinase 4 (Homo sapiens), sequence (O95819 2-1239 limits assumed): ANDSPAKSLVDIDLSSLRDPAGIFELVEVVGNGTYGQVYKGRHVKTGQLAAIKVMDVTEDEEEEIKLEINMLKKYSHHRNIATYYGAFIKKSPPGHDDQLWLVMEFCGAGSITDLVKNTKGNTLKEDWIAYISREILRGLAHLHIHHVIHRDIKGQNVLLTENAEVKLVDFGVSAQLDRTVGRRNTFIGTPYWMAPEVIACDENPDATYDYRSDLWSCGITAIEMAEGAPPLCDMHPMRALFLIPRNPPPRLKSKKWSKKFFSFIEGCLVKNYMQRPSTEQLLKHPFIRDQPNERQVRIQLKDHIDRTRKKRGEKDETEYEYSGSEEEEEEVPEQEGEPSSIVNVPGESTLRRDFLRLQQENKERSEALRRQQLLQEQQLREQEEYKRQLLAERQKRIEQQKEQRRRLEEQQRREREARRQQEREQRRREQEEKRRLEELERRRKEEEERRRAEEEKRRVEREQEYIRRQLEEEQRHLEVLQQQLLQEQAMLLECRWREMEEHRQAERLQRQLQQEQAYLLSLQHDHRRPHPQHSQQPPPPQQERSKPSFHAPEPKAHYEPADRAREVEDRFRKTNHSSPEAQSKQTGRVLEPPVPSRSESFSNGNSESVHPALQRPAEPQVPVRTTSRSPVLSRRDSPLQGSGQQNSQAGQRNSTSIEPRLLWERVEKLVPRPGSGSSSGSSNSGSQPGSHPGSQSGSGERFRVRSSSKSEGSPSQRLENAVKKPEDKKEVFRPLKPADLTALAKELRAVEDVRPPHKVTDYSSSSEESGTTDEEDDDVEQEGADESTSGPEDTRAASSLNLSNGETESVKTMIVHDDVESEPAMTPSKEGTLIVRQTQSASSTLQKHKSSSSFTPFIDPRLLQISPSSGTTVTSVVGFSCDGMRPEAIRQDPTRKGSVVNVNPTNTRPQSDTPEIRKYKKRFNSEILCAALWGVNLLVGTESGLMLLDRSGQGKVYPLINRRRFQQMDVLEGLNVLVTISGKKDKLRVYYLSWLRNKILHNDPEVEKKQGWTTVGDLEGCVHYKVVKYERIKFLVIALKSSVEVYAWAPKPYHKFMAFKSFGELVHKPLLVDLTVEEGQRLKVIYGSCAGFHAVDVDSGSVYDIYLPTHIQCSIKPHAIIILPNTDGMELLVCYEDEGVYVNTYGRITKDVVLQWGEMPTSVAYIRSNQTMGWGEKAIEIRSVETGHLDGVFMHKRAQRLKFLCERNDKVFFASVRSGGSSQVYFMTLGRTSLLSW
Experiment [11] has the same target. Particulars: at 1 µM.
Experiment [12] deals with Dual specificity mitogen-activated protein kinase kinase 1 (Homo sapiens) (UniProt Q02750). Particulars: at 0.1 µM.
Dual specificity mitogen-activated protein kinase kinase 1 (Homo sapiens), sequence (Q02750 whole entry): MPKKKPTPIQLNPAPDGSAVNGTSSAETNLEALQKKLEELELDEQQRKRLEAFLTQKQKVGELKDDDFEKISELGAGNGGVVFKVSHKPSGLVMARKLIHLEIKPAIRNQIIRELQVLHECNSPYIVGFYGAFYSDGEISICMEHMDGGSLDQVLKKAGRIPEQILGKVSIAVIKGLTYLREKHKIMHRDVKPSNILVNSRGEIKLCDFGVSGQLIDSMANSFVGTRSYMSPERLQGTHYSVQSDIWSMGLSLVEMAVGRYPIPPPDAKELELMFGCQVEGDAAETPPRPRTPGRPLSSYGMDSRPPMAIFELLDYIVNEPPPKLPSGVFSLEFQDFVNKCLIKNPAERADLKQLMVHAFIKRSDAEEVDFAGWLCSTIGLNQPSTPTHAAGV
Experiment [13] shares this target. Particulars: at 1 µM.
Experiment [14] addresses Misshapen-like kinase 1 (Homo sapiens) (UniProt Q8N4C8). Particulars: at 0.1 µM.
Experiment [15] has the same target. Particulars: at 1 µM.
Experiment [16] deals with T4, Serine/threonine-protein kinase 4 (Homo sapiens) (UniProt Q13043).
T4 sequence (whole entry): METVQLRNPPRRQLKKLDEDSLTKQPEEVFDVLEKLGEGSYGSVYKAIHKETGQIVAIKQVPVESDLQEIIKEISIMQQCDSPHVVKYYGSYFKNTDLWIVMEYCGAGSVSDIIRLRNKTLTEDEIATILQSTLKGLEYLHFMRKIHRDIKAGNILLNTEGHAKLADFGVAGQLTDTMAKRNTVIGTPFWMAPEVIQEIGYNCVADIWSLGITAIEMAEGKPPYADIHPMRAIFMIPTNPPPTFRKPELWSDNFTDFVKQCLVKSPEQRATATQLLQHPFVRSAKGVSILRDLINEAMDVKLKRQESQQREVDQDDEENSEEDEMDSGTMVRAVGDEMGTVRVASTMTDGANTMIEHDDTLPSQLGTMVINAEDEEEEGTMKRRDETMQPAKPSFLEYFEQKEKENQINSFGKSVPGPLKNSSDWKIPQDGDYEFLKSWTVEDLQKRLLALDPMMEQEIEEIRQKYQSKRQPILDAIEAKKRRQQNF
Particulars: at 0.1 µM.

Experiment [17] has as its target T4, Serine/threonine-protein kinase 4 (Homo sapiens). Particulars: at 1 µM.
For experiment [18], the target named is T5, Serine/threonine-protein kinase 3 (Homo sapiens) (UniProt Q13188).
T5 sequence (whole entry): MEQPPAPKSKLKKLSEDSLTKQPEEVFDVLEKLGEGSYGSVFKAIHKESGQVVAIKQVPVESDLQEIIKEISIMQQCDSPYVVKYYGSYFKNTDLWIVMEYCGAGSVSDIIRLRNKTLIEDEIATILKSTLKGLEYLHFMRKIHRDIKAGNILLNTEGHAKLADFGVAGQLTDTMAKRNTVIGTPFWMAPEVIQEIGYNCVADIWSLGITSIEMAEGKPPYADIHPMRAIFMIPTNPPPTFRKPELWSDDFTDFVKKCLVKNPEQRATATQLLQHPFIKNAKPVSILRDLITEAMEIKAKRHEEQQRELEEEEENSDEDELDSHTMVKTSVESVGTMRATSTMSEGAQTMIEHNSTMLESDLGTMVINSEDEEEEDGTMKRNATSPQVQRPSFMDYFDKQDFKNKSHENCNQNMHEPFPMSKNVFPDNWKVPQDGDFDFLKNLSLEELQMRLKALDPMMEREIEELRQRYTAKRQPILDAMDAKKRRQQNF
Particulars: at 0.1 µM.

Experiment [19] deals with T5, Serine/threonine-protein kinase 3 (Homo sapiens). Particulars: at 1 µM.
Experiment [20] has as its target Serine/threonine-protein kinase 26 (Homo sapiens) (UniProt Q9P289). Particulars: at 0.1 µM.

Aurora kinase B (Homo sapiens), sequence (Q96GD4 whole entry): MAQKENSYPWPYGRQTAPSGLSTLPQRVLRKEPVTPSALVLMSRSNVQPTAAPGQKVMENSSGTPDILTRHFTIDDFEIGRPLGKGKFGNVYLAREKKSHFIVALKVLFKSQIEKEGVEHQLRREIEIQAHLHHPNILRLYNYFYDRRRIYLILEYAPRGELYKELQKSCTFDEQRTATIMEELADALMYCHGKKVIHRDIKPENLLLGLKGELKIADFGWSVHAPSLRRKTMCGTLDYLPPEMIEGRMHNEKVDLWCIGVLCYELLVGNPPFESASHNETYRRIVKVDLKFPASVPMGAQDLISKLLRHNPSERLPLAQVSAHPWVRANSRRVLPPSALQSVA
Serine/threonine-protein kinase 26 (Homo sapiens), sequence (Q9P289 2-416 limits assumed): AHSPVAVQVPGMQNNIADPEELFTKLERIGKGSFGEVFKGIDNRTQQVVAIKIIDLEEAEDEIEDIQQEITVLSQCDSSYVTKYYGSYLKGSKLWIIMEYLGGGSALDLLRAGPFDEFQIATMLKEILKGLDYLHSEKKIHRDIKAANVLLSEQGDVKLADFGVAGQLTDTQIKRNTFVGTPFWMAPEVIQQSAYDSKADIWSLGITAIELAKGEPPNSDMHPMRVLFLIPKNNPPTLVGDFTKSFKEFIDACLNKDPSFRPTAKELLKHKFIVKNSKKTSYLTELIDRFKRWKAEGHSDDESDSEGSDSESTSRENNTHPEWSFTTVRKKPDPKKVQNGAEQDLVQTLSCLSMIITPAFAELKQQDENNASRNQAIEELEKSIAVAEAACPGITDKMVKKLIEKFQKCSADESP
Serine/threonine-protein kinase 10 (Homo sapiens), sequence (O94804 whole entry, looked up): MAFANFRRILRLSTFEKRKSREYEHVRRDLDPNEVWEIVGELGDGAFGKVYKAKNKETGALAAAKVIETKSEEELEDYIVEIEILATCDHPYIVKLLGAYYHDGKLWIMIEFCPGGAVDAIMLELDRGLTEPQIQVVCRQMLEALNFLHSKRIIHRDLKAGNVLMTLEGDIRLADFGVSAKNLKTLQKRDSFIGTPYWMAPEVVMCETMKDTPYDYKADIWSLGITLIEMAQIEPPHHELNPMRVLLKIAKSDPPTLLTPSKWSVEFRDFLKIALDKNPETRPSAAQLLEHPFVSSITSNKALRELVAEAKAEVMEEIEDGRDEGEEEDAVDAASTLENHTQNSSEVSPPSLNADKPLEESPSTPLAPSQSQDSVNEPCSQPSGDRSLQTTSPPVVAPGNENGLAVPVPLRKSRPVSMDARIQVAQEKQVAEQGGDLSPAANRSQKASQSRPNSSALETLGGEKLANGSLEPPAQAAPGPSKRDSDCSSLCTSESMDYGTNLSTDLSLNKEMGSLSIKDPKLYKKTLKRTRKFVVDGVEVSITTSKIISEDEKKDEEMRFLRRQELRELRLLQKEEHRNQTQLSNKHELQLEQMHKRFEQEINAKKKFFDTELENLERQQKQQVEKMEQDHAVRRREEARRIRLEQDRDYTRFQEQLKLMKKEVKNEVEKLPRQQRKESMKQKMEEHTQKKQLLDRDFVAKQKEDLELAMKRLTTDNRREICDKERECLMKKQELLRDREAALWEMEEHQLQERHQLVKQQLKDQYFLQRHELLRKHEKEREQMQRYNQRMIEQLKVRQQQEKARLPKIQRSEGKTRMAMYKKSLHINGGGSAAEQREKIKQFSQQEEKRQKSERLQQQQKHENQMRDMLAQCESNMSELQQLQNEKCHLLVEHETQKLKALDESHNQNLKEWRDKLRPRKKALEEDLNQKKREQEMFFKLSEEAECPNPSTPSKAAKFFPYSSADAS
Misshapen-like kinase 1 (Homo sapiens), sequence (Q8N4C8 whole entry, looked up): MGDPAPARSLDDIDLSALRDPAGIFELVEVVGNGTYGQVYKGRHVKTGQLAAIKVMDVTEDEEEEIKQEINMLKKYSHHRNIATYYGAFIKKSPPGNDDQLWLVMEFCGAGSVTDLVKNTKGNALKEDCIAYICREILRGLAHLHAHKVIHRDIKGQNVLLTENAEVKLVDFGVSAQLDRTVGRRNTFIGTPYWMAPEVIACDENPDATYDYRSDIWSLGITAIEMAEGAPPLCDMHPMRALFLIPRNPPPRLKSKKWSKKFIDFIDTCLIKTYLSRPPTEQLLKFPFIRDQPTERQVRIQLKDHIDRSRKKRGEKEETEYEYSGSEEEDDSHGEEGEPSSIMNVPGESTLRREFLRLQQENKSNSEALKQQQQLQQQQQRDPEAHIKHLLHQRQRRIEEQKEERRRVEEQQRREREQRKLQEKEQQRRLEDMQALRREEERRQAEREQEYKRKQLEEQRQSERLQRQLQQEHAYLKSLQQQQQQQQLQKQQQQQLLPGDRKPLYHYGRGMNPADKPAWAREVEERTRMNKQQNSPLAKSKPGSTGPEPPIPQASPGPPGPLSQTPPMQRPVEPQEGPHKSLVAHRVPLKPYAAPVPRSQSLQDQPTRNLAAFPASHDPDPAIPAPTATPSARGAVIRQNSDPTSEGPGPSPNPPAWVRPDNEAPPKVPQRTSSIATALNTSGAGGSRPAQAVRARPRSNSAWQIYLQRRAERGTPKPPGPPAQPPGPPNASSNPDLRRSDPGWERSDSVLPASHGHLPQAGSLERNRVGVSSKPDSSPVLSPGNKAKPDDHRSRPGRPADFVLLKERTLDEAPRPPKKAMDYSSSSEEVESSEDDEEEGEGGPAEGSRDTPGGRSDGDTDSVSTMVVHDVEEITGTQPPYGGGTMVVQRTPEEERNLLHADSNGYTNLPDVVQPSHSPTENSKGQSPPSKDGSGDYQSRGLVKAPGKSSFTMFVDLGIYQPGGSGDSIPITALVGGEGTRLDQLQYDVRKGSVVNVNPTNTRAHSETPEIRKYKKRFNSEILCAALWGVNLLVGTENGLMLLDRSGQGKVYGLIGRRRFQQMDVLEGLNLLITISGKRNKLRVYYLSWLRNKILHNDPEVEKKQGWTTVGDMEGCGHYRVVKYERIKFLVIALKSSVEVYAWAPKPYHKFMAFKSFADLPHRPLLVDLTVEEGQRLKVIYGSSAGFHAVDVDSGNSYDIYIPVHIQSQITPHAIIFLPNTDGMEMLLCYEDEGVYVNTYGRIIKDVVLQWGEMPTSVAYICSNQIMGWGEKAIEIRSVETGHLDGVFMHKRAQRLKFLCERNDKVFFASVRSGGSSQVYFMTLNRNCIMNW

By inhibition is commonly meant the relative decrease from the control value, in per cent. Regarding `CS(=O)(=O)Nc1ccc(-c2cc(-c3ccccc3)cc(C(N)=O)c2N)cc1`, the inhibition in experiment [1] was determined as 1.71%; in experiment [2], 1.93%; in experiment [3], 5.23%; in experiment [4], 0.13%; in [5], 4.66%; in [6] it was 2.01%. The inhibition is 4.84% in [7]; -1.83% in experiment [8]; 1.34% in [9]; 3.1% in [10]; 16.6% in [11]; 3.57% in experiment [12]. Also, the inhibition in experiment [13] is 2.74%; in experiment [14], 0.77%; in experiment [15], 10.4%; in [16], 0.24%; in [17] it was 0.83%; in [18], -1.12%. In addition, the inhibition in experiment [19] was -0.76%; in [20] it was -1.2%.
For the molecule `COc1cccc(-n2ncc3c(N/N=C/c4ccc(C(=O)NCCN(C)C)cc4)ncnc32)c1`, the inhibition in [1] stood at 62.7%; in [2], 7.23%; in experiment [3] it was 38.6%; in experiment [4], 5.58%; in experiment [5] it was 57%; in experiment [6] it was 23%. In addition, the inhibition in experiment [7] was 61.2%; in experiment [8] it was 3.89%; in experiment [9], 21.8%; in experiment [10], 31.3%; in experiment [11], 78.1%; in experiment [12], 2.77%. Moreover, the inhibition in experiment [13] is 4.04%; in experiment [14], 23.1%; in experiment [15], 64.8%; in experiment [16], 4.6%; in experiment [17], 10.1%; in experiment [18], 4.33%. The inhibition in experiment [19] is 6.3%; in [20], -1.8%.
For the molecule `N#Cc1cccc(Nc2ncc(-c3ccccc3)o2)c1`, the inhibition in experiment [1] amounted to 11.6%; in [2], 4.81%; in experiment [3], 1.97%; in [4], 1.44%; in experiment [5] it was 5.62%; in experiment [6], 2.27%. For the same molecule, the inhibition worked out at 3.84% in experiment [7]; 0.79% in experiment [8]; 2.94% in experiment [9]; 4.93% in experiment [10]; 23.8% in experiment [11]; 2.21% in [12]. In addition, the inhibition in experiment [13] came to 2.12%; in [14] it was 5.1%; in experiment [15] it was 19.2%; in experiment [16], 3%; in experiment [17], 5.15%; in experiment [18] it was 4.16%. The results for the inhibition in experiment [19] and in experiment [20] were 5.23% and -0.1%, respectively.
As for `c1ccc(-c2n[nH]cc2-c2ccnc(-c3ccc(OCCn4ccnc4)cc3)c2)nc1`, the inhibition in [1] turned out to be 11.1%; in experiment [2] it was 1.69%; in experiment [3], 15.1%; in experiment [4], 1.04%; in experiment [5], 7.73%; in experiment [6] it was 2.54%. In addition, the inhibition in experiment [7] stood at 4.01%; in experiment [8], 3.67%; in experiment [9], 7.08%; in [10], 42.6%; in [11] it was 81.8%; in [12], 5.95%. Also, the inhibition in experiment [13] was 2.45%; in experiment [14], 31.9%; in [15], 79%; in experiment [16], -0.86%; in experiment [17], 6.24%; in [18], -0.71%. In addition, the results for the inhibition in experiment [19] and in experiment [20] were 3.49% and -1.3%, respectively.
On to `COc1cc2c(cc1Nc1nc(Nc3cccc(F)c3C(N)=O)c3cc[nH]c3n1)N(C(=O)CN1CCN(C(C)C)CC1)CC2`, for which the inhibition in experiment [1] is 0.34%; in experiment [2] it was 1.62%; in experiment [3], 2.41%; in experiment [4] it was -0.27%; in experiment [5] it was 3.25%; in experiment [6] it was 2.03%. Moreover, the inhibition in experiment [7] came to 5.12%; in [8], 1.69%; in [9], 11.3%; in [10], 0.45%; in [11], 3.14%; in experiment [12], 0.13%. Also, the inhibition in experiment [13] was 4.11%; in experiment [14], 3.15%; in experiment [15], 3.43%; in experiment [16] it was 0.17%; in experiment [17], 3.77%; in experiment [18], 2.26%. Besides, the figures for the inhibition in experiment [19] and in experiment [20] were 2.65% and 1.63%, respectively.
